Assay results as given in PubChem BioAssay (NCI).
Compounds without any hit were thinned out: in the full panel of roughly 79,000, 15% have a hit. Active and inactive are the calls of the source. No stated cut-off is given here; in the data, active means growth inhibition above about 70%; inactive means the rest.

What was measured:
[1] = NCI Yeast Anticancer Drug Screen. Data for the rad52 strain (AID 147);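 further: 0% = growth of vehicle-treated control cultures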; conditions: S. cerevisiae rad52 mutant growth inhibition, active compounds read high
How it was run: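 Genetically altered yeast (DNA damage repair defect) treated with compound; inhibition calculated relative to vehicle.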

[2] = NCI Yeast Anticancer Drug Screen. Data for the rad50EPP+ strain (AID 151);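 further: 0% = growth of vehicle-treated control cultures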; conditions: S. cerevisiae rad50 mutant strain, active compounds read high
How it was run: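 Strain rad50EPP+; compound exposure; % growth inhibition vs vehicle.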

[3] = NCI Yeast Anticancer Drug Screen. Data for the rad50 strain (AID 155);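 further: 0% = growth of vehicle-only cultures of the same strain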; conditions: S. cerevisiae rad50 strain growth inhibition, active compounds read high
How it was run: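 Readout: growth inhibition relative to vehicle-treated cultures. Compound exposure was carried out in a genetically defined yeast strain deficient in DNA damage repair.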

[4] = NCI Yeast Anticancer Drug Screen. Data for the mec2-1 strain (AID 157); conditions: S. cerevisiae mec2-1 strain, active compounds read high
How it was run: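 Cells of the genetically defined mec2-1 yeast strain are incubated with test compound. Inhibition of growth is calculated against vehicle-treated controls.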

[5] = NCI Yeast Anticancer Drug Screen. Data for the rad14 strain (AID 159);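 further: 0% = growth of vehicle-treated control cultures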; conditions: S. cerevisiae rad14 strain growth inhibition, active compounds read high
How it was run: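 Growth inhibition vs vehicle controls; genetically altered yeast strain (DNA damage repair defect) treated with test compounds.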

[6] = NCI Yeast Anticancer Drug Screen. Data for the sgs1 mgt1 strain (AID 161);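 further: 0% = growth of cultures given vehicle only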; conditions: S. cerevisiae sgs1 mgt1 strain, active compounds read high
How it was run: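 Inhibition of yeast growth, normalised to vehicle-treated controls, is reported for a strain bearing genetic alterations in DNA damage repair.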

[7] = NCI Yeast Anticancer Drug Screen. Data for the CLN2oe strain (AID 163);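 further: 0% = growth of vehicle-only control cultures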; conditions: S. cerevisiae CLN2oe strain, active compounds read high
How it was run: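 Strain altered in cell-cycle control, incubated with compound; growth compared to solvent-treated controls.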

[8] = NCI Yeast Anticancer Drug Screen. Data for the cln2 rad14 strain (AID 165);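 further: 0% = growth equal to vehicle treated cultures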; conditions: S. cerevisiae cln2 rad14 strain, active compounds read high
How it was run: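 The screen exposed genetically defined yeast (cln2 rad14) to test compounds and scored growth inhibition relative to vehicle-treated controls.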

[9] = NCI Yeast Anticancer Drug Screen. Data for the bub3 strain (AID 167); conditions: S. cerevisiae bub3 mutant strain, active compounds read high
How it was run: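 Readout: yeast growth inhibition, expressed relative to vehicle-only wells. The test organism is a mutant strain from a panel with lesions in DNA repair or checkpoint genes.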

[10] = NCI Yeast Anticancer Drug Screen. Data for the wt2 strain (AID 169);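 further: 0% = growth of vehicle-treated yeast cultures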; conditions: S. cerevisiae wt2 strain growth inhibition, active compounds read high
How it was run: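 Steps: yeast strain treated with compound; growth recorded; inhibition calculated relative to cultures given vehicle alone.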

[11] = NCI Yeast Anticancer Drug Screen. Data for the mlh1 strain (AID 171);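 further: 0% = growth of vehicle-treated control cultures of the same strain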; conditions: S. cerevisiae mlh1 strain growth inhibition, active compounds read high
How it was run: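 Yeast screen: mutant strain plus compound, growth scored against vehicle control wells.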

[12] = NCI Yeast Anticancer Drug Screen. Data for the sgs1 strain (AID 173);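 further: 0% = growth of vehicle-only control cultures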; conditions: S. cerevisiae sgs1 mutant, active compounds read high
How it was run: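 Inhibition of yeast growth served as the measure. The mutant strain was treated with each compound, and growth was normalised to cultures receiving vehicle alone.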

[13] = NCI Yeast Anticancer Drug Screen. Data for the mlh1 rad18 strain (AID 175); conditions: S. cerevisiae mlh1 rad18 strain growth inhibition, active compounds read high
How it was run: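 Compound-treated yeast growth, normalised to vehicle controls. Strain bears defined DNA repair mutations.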

[14] = NCI Yeast Anticancer Drug Screen. Data for the rad18 strain (AID 177); conditions: S. cerevisiae rad18 mutant growth inhibition, active compounds read high
How it was run: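 Inhibition values reflect reduced yeast growth compared with vehicle-treated controls, using a strain engineered with a DNA damage repair defect.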

[15] = NCI Yeast Anticancer Drug Screen. Data for the wt1 strain (AID 149);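 further: 0% = growth of vehicle-treated wt1 cultures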; conditions: S. cerevisiae wt1 strain (SPY 50644) growth inhibition, active compounds read high
How it was run: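 Growth inhibition read against vehicle controls after compound exposure of the wt1 yeast strain.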

[16] = NCI Yeast Anticancer Drug Screen. Data for the mgt1 strain (AID 153); conditions: S. cerevisiae mgt1 mutant growth inhibition, active compounds read high
How it was run: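 Read-out: yeast growth inhibition vs vehicle control. Strain mgt1, drawn from a panel altered in DNA damage repair or cell cycle control.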

[17] = at 5.0 µM (retest, dose inferred, filed as 0.5)
[18] = at 50.0 µM (retest, dose inferred, filed as 5.0)

Measured: growth inhibition

CCCCCNC(=O)c1c(O)[nH]c(=S)[nH]c1=O
active: [1]; at 33.0 µM 89% | [1]; at 100.0 µM 94% | [2]; at 100.0 µM 78% | [3]; at 33.0 µM 95% | [3]; [18] 93% | [3]; at 50.0 µM 88.1% | [3]; at 100.0 µM 96% | [4]; at 33.0 µM 87% | [4]; [18] 92% | [4]; at 50.0 µM 87.7% | [4]; at 100.0 µM 92% | [5]; at 11.0 µM 91% | [5]; at 33.0 µM 96% | [5]; at 100.0 µM 96% | [6]; [18] 87% | [6]; at 50.0 µM 92.2% | [7]; at 100.0 µM 83% | [9]; at 33.0 µM 87% | [9]; [18] 94% | [9]; at 50.0 µM 88.6% | [9]; at 100.0 µM 93% | [10]; at 33.0 µM 91% | [10]; at 100.0 µM 94% | [11]; at 11.0 µM 90% | [11]; at 33.0 µM 96% | [11]; at 100.0 µM 96% | [12]; at 11.0 µM 79% | [12]; at 33.0 µM 94% | [12]; at 100.0 µM 96% | [13]; at 50.0 µM 90.1% | [14]; at 33.0 µM 86% | [14]; at 100.0 µM 94%
inactive: [1]; at 1.2 µM -6% | [1]; at 3.7 µM -15% | [1]; at 11.0 µM 23% | [2]; at 1.2 µM -25% | [2]; at 3.7 µM -23% | [2]; at 11.0 µM -16% | [2]; at 33.0 µM 30% | [3]; at 1.2 µM 5% | [3]; at 3.7 µM 14% | [3]; [17] 61% | [3]; at 11.0 µM 64% | [4]; at 1.2 µM -14% | [4]; at 3.7 µM -5% | [4]; [17] 8% | [4]; at 11.0 µM 25% | [5]; at 1.2 µM 16% | [5]; at 3.7 µM 64% | [6]; [17] 26% | [7]; at 1.2 µM 4% | [7]; at 3.7 µM -7% | [7]; at 11.0 µM 2% | [7]; at 33.0 µM 53% | [8]; [17] 6% | [8]; [18] 60% | [8]; at 50.0 µM 61.3% | [9]; at 1.2 µM -17% | [9]; at 3.7 µM -1% | [9]; [17] 65% | [9]; at 11.0 µM 65% | [10]; at 1.2 µM -32% | [10]; at 3.7 µM -1% | [10]; at 11.0 µM 56% | [11]; at 1.2 µM 13% | [11]; at 3.7 µM 46% | [12]; at 1.2 µM -10% | [12]; at 3.7 µM 0% | [13]; [17] 42% | [13]; [18] 47% | [14]; at 1.2 µM -12% | [14]; at 3.7 µM 2% | [14]; at 11.0 µM 45%

CCOP(=O)(CC(C)P(=O)(OCC)OCC)OCC.C[CH2][Sn]([Cl])([Cl])[CH2]C (stereo unspecified)
inactive: [15]; at 1.2 µM 0% | [15]; at 3.7 µM 3% | [15]; at 11.0 µM 12% | [2]; at 1.2 µM -1% | [2]; at 3.7 µM 1% | [2]; at 11.0 µM 5% | [2]; at 33.0 µM 4% | [2]; at 100.0 µM 4% | [16]; at 1.2 µM -3% | [16]; at 3.7 µM -1% | [16]; at 11.0 µM 4% | [16]; at 33.0 µM 67% | [3]; at 1.2 µM -7% | [3]; at 3.7 µM -15% | [3]; [17] 16% | [3]; at 11.0 µM -2% | [3]; [18] 14% | [4]; at 1.2 µM 1% | [4]; at 3.7 µM 4% | [4]; [17] 1% | [4]; at 11.0 µM 14% | [4]; at 33.0 µM 69% | [4]; [18] 18% | [5]; at 1.2 µM -3% | [5]; at 3.7 µM 1% | [5]; at 11.0 µM 4% | [5]; at 33.0 µM 19% | [6]; [17] 11% | [6]; [18] 4% | [6]; at 50.0 µM 68.2% | [7]; at 1.2 µM -6% | [7]; at 3.7 µM -5% | [7]; at 11.0 µM 7% | [8]; [17] 6% | [8]; [18] 52% | [8]; at 50.0 µM 50.1% | [9]; at 1.2 µM -2% | [9]; at 3.7 µM 1% | [9]; [17] -9% | [9]; at 11.0 µM 5% | [9]; at 33.0 µM 55% | [9]; [18] 53% | [10]; at 1.2 µM -1% | [10]; at 3.7 µM -2% | [10]; at 11.0 µM 2% | [11]; at 1.2 µM 0% | [11]; at 3.7 µM 2% | [11]; at 11.0 µM 8% | [11]; at 33.0 µM 69% | [12]; at 1.2 µM -8% | [12]; at 3.7 µM 4% | [12]; at 11.0 µM 14% | [13]; [17] -2% | [13]; [18] 28% | [13]; at 50.0 µM 62.7% | [14]; at 1.2 µM -2% | [14]; at 3.7 µM 4% | [14]; at 11.0 µM 24%
active: [15]; at 33.0 µM 76% | [15]; at 100.0 µM 93% | [16]; at 100.0 µM 95% | [3]; at 33.0 µM 71% | [3]; at 50.0 µM 82.7% | [3]; at 100.0 µM 92% | [4]; at 50.0 µM 85.4% | [4]; at 100.0 µM 93% | [5]; at 100.0 µM 76% | [7]; at 33.0 µM 72% | [7]; at 100.0 µM 93% | [9]; at 50.0 µM 84.1% | [9]; at 100.0 µM 91% | [10]; at 33.0 µM 76% | [10]; at 100.0 µM 94% | [11]; at 100.0 µM 95% | [12]; at 33.0 µM 85% | [12]; at 100.0 µM 95% | [14]; at 33.0 µM 75% | [14]; at 100.0 µM 92%
